# In PubChem BioAssay (NCI):
# About 83,000 compounds went through this panel and 20% of them were active in at least one assay; those are over-represented in the sample as a whole.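 Plates (96-well) were seeded with cells, treated with compound at one concentration, and incubated for 48 hours before percent growth was determined.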 Unmarked numbers belong to inactive results. Activity calls are given as the source filed them. The calls were made as follows: active = growth percent below 10; inactive = the rest.
# Assays:
# Test in all cases: NCI-60 one-dose screen, 48 h (100 = growth as untreated, 0 = no growth, -100 = all killed)
# Conditions in all cases: 10 µM unless noted
# HCT-15 colon = system: HCT-15 colon
# HT29 colon = system: HT29 colon
# SNB-75 CNS = system: SNB-75 CNS
# SNB-19 CNS = system: SNB-19 CNS
# U251 CNS = system: U251 CNS
# SK-MEL-5 melanoma = system: SK-MEL-5 melanoma
# UACC-62 melanoma = system: UACC-62 melanoma
# LOX IMVI melanoma = system: LOX IMVI melanoma
# SK-MEL-28 melanoma = system: SK-MEL-28 melanoma
# SK-MEL-2 melanoma = system: SK-MEL-2 melanoma
# EKVX NSCLC = system: EKVX NSCLC
# SN12C renal = system: SN12C renal
# UO-31 renal = system: UO-31 renal
# ACHN renal = system: ACHN renal
# CAKI-1 renal = system: CAKI-1 renal
# A498 renal = system: A498 renal
# CCRF-CEM leukemia = system: CCRF-CEM leukemia
# MOLT-4 leukemia = system: MOLT-4 leukemia
# TK-10 renal = system: TK-10 renal
Compound,growth (HCT-15 colon) [%],growth (HT29 colon),growth (SNB-75 CNS),growth (SNB-19 CNS) [%],growth (U251 CNS) [%],growth (SK-MEL-5 melanoma) [%],growth (UACC-62 melanoma),growth (LOX IMVI melanoma) [%],growth (SK-MEL-28 melanoma) [%],growth (SK-MEL-2 melanoma),growth (EKVX NSCLC) [%],growth (SN12C renal) [%],growth (UO-31 renal) [%],growth (ACHN renal) [%],growth (CAKI-1 renal) [%],growth (A498 renal),growth (CCRF-CEM leukemia) [%],growth (MOLT-4 leukemia),growth (TK-10 renal) [%]
COc1ccc(CCNc2nc3c(c(=O)n(Cc4ccc(Br)cc4)c(=O)n3C)n2C)cc1OC,102,103%,84.5%,94.5,92,68,74.8%,94.5,99,93%,83.7,91.1,70.6,89.7,85.6,92.6%,99.7,88.2%,–
Oc1ccc(N=Cc2ccccc2O)cc1,120,99%,89.1%,93.1,83.3,92.3,96.8%,104,127,141%,103,102,77.3,88.3,–,112%,79.5,89.6%,101
Cn1cccc1-c1nc2c3c(ccc2[nH]1)C(=O)c1ccccc1C3=O,82.1,104%,137%,105,87.5,90.4,80.5%,88.9,117,–,65.2,91.9,58.7,80.7,96.3,88.7%,78.9,62.1%,98.7
CCOc1cc2c(cc1OCC)C(c1cc(OC)c(O)cc1Cl)NCC2 (stereo not given),86.9,56.9%,82.2%,103,84.1,88.6,99.8%,89.6,99.9,113%,–,96.7,70.1,94.6,115,93.7%,108,112%,88.2
Cn1cc(C(=O)c2nc(-c3c[nH]c4ccc(F)cc34)no2)c2cc(F)ccc21,68.6,101%,79.8%,101,100,92.8,81.7%,95.2,103,–,89.8,95.1,69.5,96.1,82.5,112%,91.7,95.2%,113
COc1ccc(-c2cc(Nc3ccnc(N4CCOCC4)n3)on2)cc1,20.3,9.4% (active),-3.66% (active),39,23.2,19.7,60.5%,51.9,69.3,42%,50.9,47.2,51.9,44.9,51.8,-0.776% (active),17.2,21.2%,–
COc1ccc(S(=O)(=O)N2CCN(C)CC2)cc1NC(=O)c1[nH]c(C)c2c1CCCCC2=O,62.4,28.9%,17.4%,66.5,68,43.7,25.6%,–,72,79.6%,58.4,60.4,37,58.6,21.2,60.9%,75.5,81.4%,33.4
NC(CSC(c1ccccc1)(c1ccccc1)c1ccc(Cl)cc1)C(=O)O (stereo not given),19.3,2.26% (active),20.9%,37.9,12.2,10.6,7.9% (active),36,33.4,-9.63% (active),27.1,27.5,65,53,–,26.7%,–,6.35% (active),64.8
CN(C)[C@@H]1C(=O)C(C(=O)NCc2nc3[nH]cnc(=S)c3[nH]2)=C(O)[C@@]2(O)C(=O)C3=C(O)c4c(O)cccc4[C@@](C)(O)[C@H]3C[C@@H]12,76.7,64.3%,61.8%,84.1,96,75.5,25.5%,12.4,118,13.1%,88.8,87.8,47.4,74,–,101%,–,12.9%,22.7
